Results as given in PubChem BioAssay (NCI).
This is part of a sample that, as a whole, favours compounds with a hit. Of some 83,000 tested, about 20% had one in any assay.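 Cell lines were cultured in 96-well plates, exposed to a single compound concentration, and assessed for percent growth 48 hours later.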 A number with no mark means an inactive call. The source made the active and inactive calls.

These compounds were tested on OVCAR-3 ovarian (assay: NCI-60 one-dose screen, 48 h (100 = growth as untreated, 0 = no growth, -100 = all killed)). Settings: 10 µM unless noted.
Method: Growth inhibition of the OVCAR-3 human tumor cell line is measured as a screen for anti-cancer activity. Cells are grown in 96 well plates and exposed to the test compound for 48 hours. Compounds are tested at a single concentration, which is 10^-5 M for most compounds. The reported endpoint is percent growth (GI% or GIPRCNT), where numbers from 0 - 100% represent growth inhibition, and numbers from -100% - 0 represent cell death. For example, a value of 40 represents 60% growth inhibition. A value of 0 means no net growth occurred over the course of the experiment. A value of -40 indicates 40% of cells at the beginning of the experiment died by the end of the experiment. A value of -100 means all cells are dead at the end of the experiment.
NCI-60 Human Tumor Cell Lines Screen was performed using the standard one-dose NCI protocol, which is described in more detail at https://dtp.cancer.gov/discovery_development/nci-60/default.htm.
Compounds with GIPRCNT values below 10 were considered active. Activity score was based on GIPRCNT using the following formula: […]
Score is 0 for GIPRCNT values of 100 or above, 50 for GIPRCNT values of 0, and 100 for GIPRCNT values of -100.
In the case of COc1ccc2c(c1)oc1c(C)c3c(c(C)c12)C(=O)N(N)C3=O, the growth is reported as 24.9%. CCN(c1ccccc1)S(=O)(=O)c1cc([N+](=O)[O-])ccc1Cl showed a growth of 74.7%. CN1CCN(CCNc2nccc(-c3c(-c4cccc(O)c4)nc4sccn34)n2)S1(=O)=O was tested, and the growth was 81.5%. In the case of COCc1cnccc1NC1CCCCCC1, the growth is reported as 102%. COc1ccc(C(=O)c2cc(OC)c(OC)c(OC)c2)cc1O was tested, and the growth was -6.73% (active). In the case of C=C1C(=O)O[C@H]2[C@H]1CC/C(CNC(=O)CCc1ccc(OC)cc1)=C\CC[C@@]1(C)O[C@@H]21, the growth is reported as 30.6%. Nc1c(C(=O)Nc2ccnc3ccccc23)sc2nc3c(cc12)CN(Cc1ccccc1)CC3 gave a growth of 85.1%. For Cc1ccc(C(=O)/C(=C\c2ccc([N+](=O)[O-])cc2)S(=O)Cc2ccc(Cl)cc2)cc1 (stereo not given), the growth was 22.4%. CCOc1cccc(-c2nc(N)nc(Nc3ccccc3SSc3ccccc3Nc3nc(N)nc(-c4cccc(OCC)c4)n3)n2)c1 was tested, and the growth was 80.2%. O=C(Nc1ccc(-c2ccc3c(c2)NC(=O)/C3=C\c2ccc[nH]2)cc1)NC1CC1 was tested, and the growth was 107%. O=C1Nc2cc(-c3ccc(NS(=O)(=O)c4ccccc4)cc3)ccc2/C1=C/c1ccc[nH]1 gave a growth of 108%. With C=C(C)[C@@H]1CC[C@]2(C(=O)N3CCN(C)CC3)CC[C@]3(C)[C@H](CC[C@@H]4[C@@]5(C)CC[C@H](O)C(C)(C)[C@@H]5CC[C@]43C)[C@@H]12 the growth was -94% (active). C=C1C(=O)O[C@H]2[C@H]1CC/C(COC(=O)NCc1c[nH]c3ccc(F)cc13)=C\CC[C@@]1(C)O[C@@H]21 was tested, and the growth was -75.6% (active). O=C(NCCc1ccccc1)Nc1ccc2cc3ccc(NC(=O)NCCc4ccccc4)cc3nc2c1 was tested, and the growth was 19.2%. For O=C(c1nc2ccccc2[nH]1)C1C(c2ccc(Br)cc2)C2CC3CCCC[C@H]3N2[C@@]12C(=O)Nc1cc(Cl)ccc12 (stereo not given in full), the growth was 34.3%. CC(=O)[C@@H]1CC[C@]2(CO)CC[C@]3(C)[C@H](CC[C@@H]4[C@@]5(C)CCCNC(C)(C)[C@@H]5CC[C@]43C)[C@@H]12 showed a growth of 97.2%. In the case of C/C(=N\NC(=O)CSc1nc2ccccc2c(=O)n1CCc1ccc(S(N)(=O)=O)cc1)c1ccccn1, the growth is reported as 12.5%. For CCN1C(=O)N(CC)C2Nn3c(s/c(=C\c4ccc(OC)cc4)c3=O)=NC21 (stereo not given), the growth was 19.2%. With Cc1cccc(NC(=O)Nc2ccc(-n3cnc4cc(-c5ccc(O)cc5)ccc43)cc2)c1 the growth was 20.4%. For O=S(=O)(NCCCNc1nccc(-c2c(-c3cccc(F)c3)nc3sccn23)n1)c1cccc(F)c1, the growth was 50.7%. COc1ccc(CC(C)=C(c2ccc(OCCN3CCCCCC3)cc2)c2ccc(OCCN3CCCCCC3)cc2)cc1 was tested, and the growth was -89.2% (active). N#CC1=C(N)Oc2c(cnn2-c2ccc([N+](=O)[O-])cc2[N+](=O)[O-])C1c1ccccc1 (stereo not given) showed a growth of 112%. With CCCCCCOc1ccc(/C=N/Nc2cc(C)nc3ccc(Cl)cc23)cc1 the growth was -97% (active). Work on CCN1Cc2nc3sc(C)c(C)c3c(=O)n2C=C1C yielded a growth of 46%. For CN(C)c1ccc(Nc2c3ccccc3nc3cc(NC(=O)CCN4CCCC4)ccc23)cc1, the growth was -38.6% (active). NS(=O)(=O)c1ccc(CCN2C(=O)C=CC2=O)cc1 gave a growth of 106%. With CCC(CC)NCC(C)(C)O the growth was 119%. CSc1nc2sc3cccc(Cl)c3n2c(=N)c1C#N gave a growth of 110%. O=S(=O)(NCCNc1nccc(-c2c(-c3cccc(O)c3)nc3occn23)n1)c1ccc(Cl)cc1 showed a growth of 113%. Compound COc1ccc(C(=O)CC#N)cc1 has a growth of 112%. N/C(=N\C(N)=N\c1nc2ccccc2s1)c1cccc(Cl)c1 was tested, and the growth was 99.2%. In the case of O=C1Nc2cc(-c3cccc([N+](=O)[O-])c3)ccc2/C1=C/c1ccc[nH]1, the growth is reported as 70.6%. COc1cc(/C=C/c2cc(O)c(C(C)=O)c(O)c2)cc2c1O[C@]1(C)CC[C@@H](O)C(C)(C)[C@H]1C2 gave a growth of 61.4%. In the case of O=S(=O)(NCCNc1nccc(-c2c(-c3cccc(O)c3)nc3occn23)n1)c1ccccc1, the growth is reported as 97.9%. For COc1cccc(-c2ccc3c(c2)NC(=O)/C3=C\c2ccc[nH]2)c1, the growth was 12.7%. O=C1C=CC(=O)N1c1cccc(Cl)c1 gave a growth of 90.1%. Compound CN1CCN(C(=O)[C@]23CCC(C)(C)C[C@H]2C2=CC[C@@H]4[C@@]5(C)C/C(=C/c6ccncc6)C(=O)C(C)(C)[C@@H]5CC[C@@]4(C)[C@]2(C)CC3)CC1 has a growth of 47.2%. Work on CC(=O)c1cc2c(N)c(C(=O)Nc3cccc4ccncc34)sc2nc1C yielded a growth of 103%. Work on O=c1ccc(-c2nc(N3CCOCC3)c3ccccc3n2)c[nH]1 yielded a growth of 101%. In the case of [O-][n+]1c(Cl)cc(Cl)c2ccccc21, the growth is reported as 93.7%.
